Experimental findings from PubChem BioAssay (Tox21) are described below.

Experiment [1] is described as follows: qHTS assay to identify small molecule antagonists of the glucocorticoid receptor (GR) signaling pathway - cell viability counter screen (AID 720693). Note: nearly all actives have a fitted effect of over 55% in size. Note: potency is the fitted concentration of half-maximal effect. In general terms: qHTS replaces the single test concentration by a dilution series.
A short description of experiment [2]: qHTS assay for identifying genotoxic compounds that show differential cytotoxicity against isogenic chicken DT40 cell lines with known DNA damage response pathways - wild type cell line (AID 743012). Note: nearly all actives have a fitted effect of over 60% in size. Note: potency is the fitted concentration of half-maximal effect. In short, it runs like this:
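Wild-type DT40 cells (300/well) exposed to compounds for 40 hours at 37 C/5% CO2. Viability read by CellTiter-Glo luminescence after 30 min at room temperature.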

The nature of experiment [3]: qHTS assay to identify small molecule antagonists of the androgen receptor (AR) signaling pathway - cell viability counter screen (AID 743033; note: nearly all actives have a fitted effect of over 45% in size; note: potency is the fitted concentration of half-maximal effect).
The nature of experiment [4]: qHTS assay to identify small molecule antagonists of the thyroid receptor (TR) signaling pathway - cell viability counter screen (AID 743064). Note: nearly all actives have a fitted effect of over 50% in size. Note: potency is the fitted concentration of half-maximal effect. A digest of the protocol: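 CellTiter-Fluor readout, 30 min at 37 °C/5% CO2, following 23.5 h incubation of GH3.TRE-Luc cells with test compound and 1 nM T3 (final).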
The test system of experiment [5] is thyroid hormone receptor (rat, GH3 cells). Description: qHTS assay to identify small molecule agonists of the thyroid receptor (TR) signaling pathway (AID 743066; calls by dose curve).
Experiment [6] can be described thus: qHTS assay to identify small molecule antagonists of the estrogen receptor alpha (ER-alpha) signaling pathway - cell viability counter screen (AID 743074; calls by dose curve;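 note: HEK293 cells carrying ER-alpha-UAS-bla reporter stimulated with 17beta-estradiol; nearly all actives have a fitted effect of over 45% in size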; note: potency is the fitted concentration of half-maximal effect).
The nature of experiment [7]: qHTS assay to identify small molecule antagonists of the estrogen receptor alpha (ER-alpha) signaling pathway using the BG1 cell line - cell viability counter screen (AID 743081).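 Note: compound given together with 17beta-estradiol as the ER stimulus; nearly all actives have a fitted effect of over 45% in size.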 Note: potency is the fitted concentration of half-maximal effect.
Experiment [8] concerns the target Aromatase (Homo sapiens) (UniProt P11511). Description: qHTS assay to identify aromatase inhibitors (AID 743083). Note: nearly all actives have a fitted effect of over 55% in size. Note: potency is the fitted concentration of half-maximal effect.
Experiment [9] is described as follows: qHTS assay for identifying genotoxic compounds that show differential cytotoxicity against isogenic chicken DT40 cell lines with known DNA damage response pathways - Rad54/Ku70 mutant cell line (AID 743015). Note: nearly all actives have a fitted effect of over 60% in size. Note: potency is the fitted concentration of half-maximal effect.
Experiment [10] concerns the target Androgen receptor (Homo sapiens) (UniProt P10275). The experiment in a line: qHTS assay to identify small molecule antagonists of the androgen receptor (AR) signaling pathway using the MDA cell line (AID 743042; note: nearly all actives have a fitted effect of over 55% in size). In short, it runs like this: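 MDA-kb2 breast carcinoma cells carrying MMTV-luciferase (AR/GR responsive) were co-treated with compounds and the agonist R1881 for 16 h at 37C. Inhibition read as ONE-Glo luminescence; CellTiter-Fluor fluorescence measured in parallel for cytotoxicity.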

Experiment [11] in a line: qHTS assay to identify small molecule antagonists of the androgen receptor (AR) signaling pathway using the MDA cell line - cell viability counter screen (AID 743041; note: nearly all actives have a fitted effect of over 45% in size; note: potency is the fitted concentration of half-maximal effect). In short, it runs like this:
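Same-well cytotoxicity was assessed by CellTiter-Fluor in MDA-kb2 AR-luc cells after 16 h of compound treatment under R1881 agonism.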

Experiment [12] can be described thus: qHTS assay to identify small molecule antagonists of the thyroid receptor (TR) signaling pathway (AID 743065). Note: nearly all actives have a fitted effect of over 55% in size. Note: potency is the fitted concentration of half-maximal effect. A digest of the protocol:
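GH3.TRE-Luc rat pituitary cells (two TREs driving luciferase) were dosed with compound, then stimulated with 1 nM T3 (final) for 23.5 h at 37 C. ONE-Glo luminescence was the read-out, with CellTiter-Fluor fluorescence as the cytotoxicity counter-screen.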

Experiment [13] is described as follows: qHTS assay to identify small molecule antagonists of the estrogen receptor alpha (ER-alpha) signaling pathway using the BG1 cell line (AID 743080; calls by dose curve;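 note: BG1 cells stimulated with 17beta-estradiol alongside compound; nearly all actives have a fitted effect of over 25% in size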; note: potency is the fitted concentration of half-maximal effect). A digest of the protocol:
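BG1-Luc-4E2 cells (endogenous full-length ER-alpha, stable 4×ERE-luciferase) were starved 5 days in phenol-red-free medium with 10% charcoal-stripped FBS, plated 24 h, then given compound plus 17beta-estradiol for 21.5 h at 37 C; ONE-Glo luminescence read after 30 min.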

Experiment [14] has as its target Estrogen receptor (Homo sapiens) (UniProt P03372). Description: qHTS assay to identify small molecule agonists of the estrogen receptor alpha (ER-alpha) signaling pathway (AID 743075; calls by dose curve;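 note: HEK293 GripTite cells with ER-alpha and UAS-driven beta-lactamase reporter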; note: potency is the fitted concentration of half-maximal effect).
For experiment [15] the target is unchanged. Description: qHTS assay to identify small molecule agonists of the estrogen receptor alpha (ER-alpha) signaling pathway using the BG1 cell line (AID 743079). Note: nearly all actives have a fitted effect of over 20% in size. Note: potency is the fitted concentration of half-maximal effect.
The target is the same in experiment [16]. Description: qHTS assay to identify small molecule antagonists of the estrogen receptor alpha (ER-alpha) signaling pathway (AID 743069; active = well fitted curve in the direction sought with a large enough effect in the signal ratio in the repeat runs, not every such curve was filed as active; inconclusive = weak or mixed curves, or effect the other way; inactive = no such curve, though single readings can be large or run the other way; the % refers to the signal ratio; note: potency is the fitted concentration of half-maximal effect). In short, it runs like this: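 Reporter cells (ER-alpha-bla, HEK293 background) are conditioned overnight in stripped-serum medium (2% charcoal-stripped FBS). Compound and 17beta-estradiol exposure runs 18 hr at 37C, 5% CO2.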

The target in experiment [17] is Androgen receptor (Homo sapiens) (UniProt P10275). The experiment in a line: qHTS assay to identify small molecule antagonists of the androgen receptor (AR) signaling pathway (AID 743035; active = well fitted inhibition curve with a large enough effect in the signal ratio in the repeat runs, not every such curve was filed as active; inconclusive = weak or mixed curves, or effect the other way; inactive = no such curve, though single readings can be large or run the other way; the % refers to the signal ratio; note: potency is the fitted concentration of half-maximal effect). A digest of the protocol: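 HEK293 cells stably carrying UAS-beta-lactamase reporter, 2,000/well, given compounds plus R1881 agonist and incubated 16 h at 37C. LiveBLAzer B/G FRET substrate then added for 2 h at room temperature before fluorescence reading.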

Experiment [18] has the same target. Description: qHTS assay to identify small molecule agonists of the androgen receptor (AR) signaling pathway (AID 743036; active = well fitted activation curve with a large enough effect in the signal ratio in the repeat runs, with a control signal flat, not every such curve was filed as active; inconclusive = weak or mixed curves, or effect the other way; inactive = no such curve, though single readings can be large or run the other way; the % refers to the signal ratio). In short, it runs like this:
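Following a 4 h settling period, AR-UAS-bla HEK293 cells were dosed with compounds for 16 h at 37C. A 2 h room-temperature incubation with LiveBLAzer B/G FRET substrate preceded the fluorescence measurement.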

Experiment [19] has the same target. The experiment in a line: qHTS assay to identify small molecule agonists of the androgen receptor (AR) signaling pathway using the MDA cell line (AID 743040; note: potency is the fitted concentration of half-maximal effect; nearly all actives have a fitted effect of over 20% in size). In short, it runs like this: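 Human breast carcinoma MDA-kb2 reporter cells (MMTV-luc, AR/GR elements) were treated for 16 h at 37C in 0% CO2 following a 5 h settling period. Signal was quantified by ONE-Glo luminescence.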

Activity calls are given as the source filed them. Unless noted, calls come from the whole dose curve; as a rule, active = well fitted curve in the direction sought with a large enough effect in the repeat runs; inconclusive = weak or mixed curves; inactive = no such curve, though single readings can be large; an effect the other way counts as inactive or inconclusive.

Sequence of Estrogen receptor (Homo sapiens) (P03372 whole entry, looked up): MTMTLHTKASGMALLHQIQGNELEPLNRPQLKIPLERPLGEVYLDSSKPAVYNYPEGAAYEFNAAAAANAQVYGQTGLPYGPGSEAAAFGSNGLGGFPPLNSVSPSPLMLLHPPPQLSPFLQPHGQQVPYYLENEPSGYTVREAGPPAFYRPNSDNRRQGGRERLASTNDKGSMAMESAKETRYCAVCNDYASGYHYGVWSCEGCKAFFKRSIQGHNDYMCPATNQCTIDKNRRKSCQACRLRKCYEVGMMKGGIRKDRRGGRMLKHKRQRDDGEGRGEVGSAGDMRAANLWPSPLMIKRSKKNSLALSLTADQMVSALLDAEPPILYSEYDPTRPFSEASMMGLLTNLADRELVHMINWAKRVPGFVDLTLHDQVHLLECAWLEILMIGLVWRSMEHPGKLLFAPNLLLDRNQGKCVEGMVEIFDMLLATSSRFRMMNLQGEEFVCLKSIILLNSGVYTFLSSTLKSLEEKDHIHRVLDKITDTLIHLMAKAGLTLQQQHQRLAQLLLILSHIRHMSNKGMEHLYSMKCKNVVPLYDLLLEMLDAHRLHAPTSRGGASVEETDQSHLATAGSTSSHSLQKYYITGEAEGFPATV
Sequence of Androgen receptor (Homo sapiens) (P10275 whole entry, looked up): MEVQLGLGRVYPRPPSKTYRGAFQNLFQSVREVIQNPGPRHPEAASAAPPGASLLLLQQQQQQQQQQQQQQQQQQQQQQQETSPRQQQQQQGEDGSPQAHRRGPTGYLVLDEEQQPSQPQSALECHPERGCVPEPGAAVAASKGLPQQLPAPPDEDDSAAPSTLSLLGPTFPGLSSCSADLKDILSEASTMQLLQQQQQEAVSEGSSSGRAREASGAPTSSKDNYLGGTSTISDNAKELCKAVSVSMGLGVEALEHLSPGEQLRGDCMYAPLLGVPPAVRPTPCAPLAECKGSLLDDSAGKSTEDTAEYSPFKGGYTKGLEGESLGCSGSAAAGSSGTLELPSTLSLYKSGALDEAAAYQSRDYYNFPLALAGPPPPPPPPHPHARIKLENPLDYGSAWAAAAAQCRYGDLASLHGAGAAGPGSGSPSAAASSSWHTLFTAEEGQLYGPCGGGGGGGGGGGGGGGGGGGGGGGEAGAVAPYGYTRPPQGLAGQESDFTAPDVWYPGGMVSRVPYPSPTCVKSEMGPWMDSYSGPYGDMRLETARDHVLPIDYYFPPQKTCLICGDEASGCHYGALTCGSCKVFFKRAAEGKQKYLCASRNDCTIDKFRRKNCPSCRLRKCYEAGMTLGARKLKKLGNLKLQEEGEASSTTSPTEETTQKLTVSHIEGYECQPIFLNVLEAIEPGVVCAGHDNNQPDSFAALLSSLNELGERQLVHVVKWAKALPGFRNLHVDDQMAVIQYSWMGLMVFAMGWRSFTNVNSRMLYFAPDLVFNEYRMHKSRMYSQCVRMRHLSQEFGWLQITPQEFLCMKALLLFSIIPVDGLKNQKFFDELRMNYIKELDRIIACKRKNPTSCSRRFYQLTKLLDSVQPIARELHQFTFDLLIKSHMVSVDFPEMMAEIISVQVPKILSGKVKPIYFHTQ
Sequence of Aromatase (Homo sapiens) (P11511 whole entry, looked up): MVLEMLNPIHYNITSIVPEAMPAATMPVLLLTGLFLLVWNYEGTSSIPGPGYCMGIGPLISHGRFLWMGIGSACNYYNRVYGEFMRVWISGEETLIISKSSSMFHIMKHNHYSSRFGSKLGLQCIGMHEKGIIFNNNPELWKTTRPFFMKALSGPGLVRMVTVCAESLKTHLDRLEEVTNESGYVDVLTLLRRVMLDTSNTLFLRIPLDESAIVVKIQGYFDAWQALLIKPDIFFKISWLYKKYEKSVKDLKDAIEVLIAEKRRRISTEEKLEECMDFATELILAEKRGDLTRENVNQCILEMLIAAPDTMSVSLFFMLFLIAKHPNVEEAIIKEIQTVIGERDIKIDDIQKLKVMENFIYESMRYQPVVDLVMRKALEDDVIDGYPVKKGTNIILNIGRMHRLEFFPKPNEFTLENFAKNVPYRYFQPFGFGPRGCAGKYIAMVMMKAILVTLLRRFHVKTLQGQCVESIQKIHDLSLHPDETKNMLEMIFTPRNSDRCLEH

As to `[Cl][Sb]([Cl])[Cl]`, the Potency entry in experiment [1], in experiment [2], in experiment [3], in experiment [6], in experiment [7] and in experiment [8] was “inactive” throughout. For the same compound, the Potency in [4] is 17.2 µM (active). For the same compound, in experiment [5], the outcome was inactive.
For the compound `CC(C)(O)c1cnn2c(-c3ccc(F)c(-c4c(F)cccc4C#N)c3)cnc2n1`, the Potency entry in [1], in [10], in experiment [6] and in [7] was “inactive” each time. The Potency was 48.6 µM (active) in experiment [2], 21.7 µM (active) in experiment [9] and 54.5 µM (active) in experiment [8]. Besides, in [5], the compound was classed as inactive.
In the case of `CC(c1ccc(O)cc1)c1ccc(O)cc1`, the Potency entry in [1], in experiment [2], in [9], in experiment [3], in [11] and in experiment [4] was “inactive” in each case. For the same compound, the Potency entry in experiment [12], in experiment [6], in experiment [13], in experiment [7] and in experiment [8] was “inactive” each time. Further, the call in experiment [5] was inactive.
As for `c1ccc2c(c1)[nH]c1cnccc12`, the Potency result in experiment [1], in [2], in [3], in experiment [11], in experiment [4] and in experiment [6] was “inactive” throughout. Further, the Potency result in experiment [14], in experiment [15], in experiment [13], in [7] and in experiment [8] was “inactive” each time. Further, the compound was classed as inactive in experiment [5].
Turning to `CN(C)C(=S)[S-].CN(C)C(=S)[S-].[Cu+2]`, the Potency in experiment [1] is 2.67 µM (active); in experiment [2] it was 14.9 µM (active); in experiment [3] it was 2.99 µM (active); in experiment [4] it was 1.49 µM (active); in [6], 6.7 µM (active); in experiment [7], 1.49 µM (active). Also, the Potency in experiment [8] was 1.49 µM (active).
With `CCC[CH2][Sn]([CH2]CCC)([CH2]CCC)[O]C(=O)c1ccccc1`, the Potency was 1.55 µM (active) in experiment [1]; 0.243 µM (active) in experiment [2]; 0.193 µM (active) in experiment [9]; 0.692 µM (active) in [3]; 1.93 µM (active) in experiment [11]; 1.22 µM (active) in experiment [4]. Besides, the Potency in experiment [16] was 9.77 µM [cytotoxic] (active); in experiment [6] it was 1.74 µM (active); in experiment [13], 0.344 µM (active); in [7] it was 1.72 µM (active); in experiment [8] it was 2.17 µM (active).
As for `NNC(=O)c1ccccc1`, the Potency entry in experiment [1], in experiment [2], in [9], in experiment [3], in experiment [11] and in experiment [4] was “inactive” throughout. The Potency result in experiment [12], in experiment [16], in experiment [6], in experiment [14], in experiment [13] and in experiment [7] was “inactive” each time. Also, the Potency result in experiment [8] is “inactive”. In addition, the compound was called inactive in experiment [5]. In addition, the Potency in experiment [15] is 19.9 µM (active).
As for `N#C/C=C/C#N`, the Potency entry in experiment [1], in [2], in experiment [9], in [3], in experiment [11] and in [16] was “inactive” in each case. Moreover, the Potency entry in [6], in [15] and in [7] was “inactive” throughout. The Potency in experiment [4] was 64 µM (active); in experiment [12], 32.1 µM (active); in experiment [14], 45.7 µM [inconclusive] (active); in [8] it was 28.6 µM (active). In addition, in [5], the result was inactive.
Regarding `CCN(CC)c1c([N+](=O)[O-])cc(C(F)(F)F)c(N)c1[N+](=O)[O-]`, the Potency result in experiment [1], in experiment [18], in experiment [11], in experiment [10], in [4] and in experiment [12] was “inactive” in each case. The Potency result in experiment [7] is “inactive”. The Potency in [2] is 19.3 µM (active); in [9] it was 17.2 µM (active); in [17], 43.6 µM (active); in [14] it was 38.9 µM [inconclusive] (active); in experiment [8], 34.4 µM (active). For the same compound, the result in experiment [5] was inactive.
Take `CC(C)[C@H](C(=O)O[C@H](C#N)c1cccc(Oc2ccccc2)c1)c1ccc(Cl)cc1`: the Potency entry in experiment [1], in experiment [3], in experiment [11], in experiment [4], in experiment [6] and in experiment [7] was “inactive” in each case. Also, the Potency result in experiment [8] is “inactive”. Moreover, the figures for the Potency in experiment [2] and in experiment [9] were 43.2 µM (active) and 30.6 µM (active), respectively. In addition, the compound was classed as inactive in experiment [5].
In the case of `CC(C)(C)c1ccc(CSc2cnn(C(C)(C)C)c(=O)c2Cl)cc1`, the Potency result in [1] was “inactive”. For the same compound, the Potency was 0.0097 µM (active) in experiment [2]; 0.0109 µM (active) in experiment [9]; 0.0306 µM (active) in experiment [11]; 54.5 µM (active) in [4]; 0.0055 µM [inconclusive] (active) in experiment [16]; 0.0109 µM (active) in experiment [13]. Also, the Potency in experiment [7] is 27.3 µM (active); in experiment [8], 61.1 µM (active).
In the case of `CCCN(CC)CC1COC2(CCC(C(C)(C)C)CC2)O1` (configuration not stated), the Potency entry in [1], in [3], in experiment [11], in [16], in experiment [6] and in experiment [14] was “inactive” throughout. Besides, the Potency result in experiment [15], in experiment [13], in experiment [7] and in experiment [8] was “inactive” throughout. The Potency in experiment [2] is 5.45 µM (active); in experiment [9] it was 1.22 µM (active). In addition, the call in experiment [5] was inactive.
For `CC1(C)CC/C(=C/c2ccc(Cl)cc2)C1(O)Cn1cncn1` (configuration not stated), the Potency result in experiment [1], in [16], in [6], in experiment [14], in [15] and in experiment [13] was “inactive” each time. The Potency result in experiment [8] is “inactive”. Besides, the Potency was 21.6 µM (active) in experiment [2], 55.2 µM (active) in [9], 9.63 µM (active) in experiment [19] and 54.2 µM (active) in experiment [12]. Further, the outcome in experiment [5] was inactive.
In the case of `CC(C)OS(C)(=O)=O`, the Potency result in experiment [1], in experiment [2], in experiment [9], in experiment [11], in experiment [4] and in [12] was “inactive” throughout. For the same compound, the Potency entry in experiment [16], in experiment [6], in [14], in experiment [15], in experiment [13] and in [7] was “inactive” each time. The Potency entry in [8] is “inactive”. The result in experiment [5] was inactive.
With `CC(C)Oc1cccc(NC(=O)c2ccccc2C(F)(F)F)c1`, the Potency result in [1], in experiment [3], in experiment [16], in [14], in experiment [15] and in experiment [13] was “inactive” throughout. In addition, the figures for the Potency in experiment [2] and in experiment [9] were 15.4 µM (active) and 30.6 µM (active), respectively. In addition, the compound was classed as inactive in experiment [5].
